Measurements from PubChem BioAssay (NCATS).
Where “and” joins values, the source holds several entries; their conditions need not be identical. Identical values can stand only once. Records with an inconclusive call do not appear. Calls of active or inactive are those of the source. Unless noted, calls come from the whole dose curve; as a rule, active = well fitted curve in the direction sought with a large enough effect; inconclusive = small, poorly fitted or top-dose-only effect, or another doubt; inactive = no such curve, though single readings can be large; an effect the other way counts as inactive or inconclusive.

Columns and labels:
[1] = Cell Viability - HepG2 (AID 433; calls by dose curve;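 note: potency is the fitted concentration of half-maximal effect; cells exposed to compound for 40 hours; potency for ATP loss meaning cytotoxicity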); conditions: qHTS
Procedure, shortened: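 ATP luminescence (CellTiter-Glo) after 40 h compound exposure, 37 °C, HepG2, 1500 cells/well, complete medium. Normalized: DMSO = basal, 100 uM tamoxifen = 100% inhibition. AC50 via standard Hill equation.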

[2] = Cell Viability - N2a (AID 540); conditions: N2a mouse neuroblastoma cell viability; activity change, negative = cytotoxicity: at 92.2 µM (top of the series);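 note: plate controls were DMSO alone for no effect and tamoxifen control for full effect; nearly all actives have a fitted effect of over 45% in size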
Procedure, shortened: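 CellTiter-Glo ATP luminescence, read 20 min after reagent at room temperature, reported viability following 40 h compound treatment at 37 °C. N2a mouse neuroblastoma cells seeded 1500/well; Hill equation gave AC50.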

[3] = Cellular Toxicity (caspase-3) Jurkat (AID 655); conditions: Jurkat caspase-3 activation, luminescence; caspase-3 activation: at 92.2 µM (top of the series), DMSO = 0%, tamoxifen = 100%;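 note: cells exposed to compound for 16 h at 37 °C before reading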
Procedure, shortened: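 Luminescent caspase-3/7 readout (aminoluciferin substrate cleavage) in human T-cell leukemia Jurkat cells after 16 hr compound exposure. Concentration-response normalized to DMSO and 100 uM tamoxifen; AC50 by standard Hill equation.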

[4] = Cellular Toxicity (caspase-3) BJ (AID 658); conditions: BJ fibroblasts, luminescence, normalized: DMSO 0%, staurosporine 100%; series mostly up to 91.7 µM;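 note: 0% = DMSO basal and 100% = 10 µM staurosporine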
Procedure, shortened: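 qHTS, BJ fibroblasts, 1000 cells/well; 5 hr preincubation, 16 hr compound, 37 °C; Caspase-Glo 3/7 reagent, 1 hr RT; luminescence. DMSO = 0%, 10 uM staurosporine = 100%. Hill-equation AC50.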

[5] = MultiTox-Fluor Cytotoxicity Assay - LYMP1-002 - Live Cells (AID 955); conditions: LYMP1-002 lymphoblastoid live-cell protease fluorescence viability; series mostly up to 46.1 µM; note: % is set by controls: 0 for no effect and ±100 for the full control effect
Procedure, shortened: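 After 16 h compound exposure at 37 C, live LYMP1-002 lymphoblastoid cells (2500/well) were quantified by cleavage of cell-permeant GF-AFC substrate, read at 405/510 nm after 60 min. Concentration-response fitted with Hill equation for AC50.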

[6] = Cell Viability - LYMP2-004 (AID 966); conditions: LYMP2-004 lymphoblastoid cell viability, qHTS; series mostly up to 92.2 µM;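 note: plate controls were DMSO only for no effect and tetraoctylammonium bromide control for full effect; nearly all actives have a fitted effect of over 65% in size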
Procedure, shortened: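 AC50 values come from Hill modelling of concentration-dependent loss of intracellular ATP, measured by CellTiter-Glo luminescence. Human LYMP2-004 lymphoblastoid cells (2500/well) were exposed to compound for 24 h at 37 C.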

[7] = Cell Viability - LYMP2-023 (AID 975); conditions: LYMP2-023 lymphoblastoid cell viability; series mostly up to 92.2 µM;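 note: cellular ATP measured by luciferase luminescence as viability proxy; plate controls were DMSO only for no effect and 92 µM tetraoctylammonium bromide control for full effect; nearly all actives have a fitted effect of over 55% in size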
Procedure, shortened: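 Intracellular ATP, read by CellTiter-Glo luminescence, reports viability after 24 hr compound exposure at 37 C. 2500 lymphoblastoid cells/well (LYMP2-023) seeded 5 hr beforehand; Hill fits give AC50; positive control tetraoctylammonium bromide.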

[8] = Cell Viability - LYMP2-025 (AID 976); conditions: LYMP2-025 lymphoblastoid cell viability; series mostly up to 92.2 µM;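 note: plate controls were DMSO only for no effect and tetraoctylammonium bromide control for full effect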
Procedure, shortened: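 Cytotoxicity read as loss of intracellular ATP (luciferase luminescence) after 24 h compound treatment at 37 C. Uses LYMP2-025 lymphoblastoid cells in 1536-well format; Hill-equation modelling gives AC50; tetraoctylammonium bromide as positive control.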

[9] = Cell Viability - LYMP2-002 (AID 977); conditions: LYMP2-002 lymphoblastoid cell viability, qHTS; series mostly up to 92.2 µM;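 note: plate controls were DMSO only for no effect and 92 µM tetraoctylammonium bromide for full effect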
Procedure, shortened: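 Human lymphoblastoid cells, 2500/well, complete medium; 5 h 37 C settle; compound 24 h 37 C; CellTiter-Glo, 30 min RT; luminescence. Decrease in ATP = cytotoxicity; AC50 via Hill equation.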

[10] = Cell Viability - LYMP2-012 (AID 982); conditions: LYMP2-012 lymphoblastoid cell viability qHTS; series mostly up to 92.2 µM;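 note: cellular ATP by luciferase luminescence where a drop means cytotoxicity; cells exposed to compound for one day before reading; 0% = DMSO only and full loss = 92 µM tetraoctylammonium bromide; nearly all actives have a fitted effect of over 55% in size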
[11] = Cell Viability - LYMP2-014 (AID 983); conditions: LYMP2-014 lymphoblastoid cells, viability qHTS; series mostly up to 92.2 µM;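 note: plate controls were DMSO only for no effect and 92 µM tetraoctylammonium bromide for full effect; nearly all actives have a fitted effect of over 50% in size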
Procedure, shortened: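 Intracellular ATP loss, read by luciferase luminescence, measures acute cytotoxicity after 24 h compound exposure of lymphoblastoid LYMP2-014 cells (2500/well, 37 C). Concentration-response data fitted to the Hill equation for AC50.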

[12] = Cell Viability - LYMP2-016 (AID 984); conditions: LYMP2-016 lymphoblastoid cell viability, qHTS; series mostly up to 92.2 µM; note: % is set by controls: 0 for no effect and ±100 for the full control effect; nearly all actives have a fitted effect of over 55% in size
Procedure, shortened: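 qHTS, 1536-well: 2500 LYMP2-016 cells/well, 5 hr 37 C, compound added, 24 hr 37 C, CellTiter-Glo 30 min RT, luminescence. Tetraoctylammonium bromide positive control. AC50 via Hill fit.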

[13] = Cell Viability - LYMP2-022 (AID 987); conditions: LYMP2-022 lymphoblastoid cell viability; series mostly up to 92.2 µM;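 note: 0% = DMSO alone and full effect = tetraoctylammonium bromide at 92 µM; nearly all actives have a fitted effect of over 55% in size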
Procedure, shortened: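 Cytotoxicity read as decreased cellular ATP (CellTiter-Glo luminescence, 30 min room temperature) after 24 hours compound exposure of 2500 lymphoblastoid LYMP2-022 cells/well at 37 C. Concentration-response data fitted with standard Hill equation for AC50.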

[14] = biological target: Retinoic acid receptor RXR-alpha (Homo sapiens) (UniProt P19793); experiment: qHTS assay for small molecule antagonists of retinoid X receptor alpha signaling (AID 588546; active = well fitted inhibition curve with a large enough effect in the signal ratio, with a control signal flat, not every such curve was filed as active; the % refers to the signal ratio;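 note: cells stimulated with 9-cis-retinoic acid as agonist; % is set by controls: 0 for no effect and ±100 for the full control effect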); conditions: HEK293T RXRa-UAS-bla, beta-lactamase ratio, antagonist mode
Procedure, shortened: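 Beta-lactamase reporter inhibition, read as CCF4 fluorescence ratio (ex 405, em 460/530 nm) after 2 h at RT. HEK293T UAS-bla cells, 2500/well, were stimulated with 9-cis-RA at 500 or 100 nM final alongside test compound for 18 h at 37 C.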

[15] = biological target: Voltage-gated inwardly rectifying potassium channel KCNH2 (Homo sapiens) (UniProt Q12809); experiment: qHTS Assay for Small Molecule Inhibitors of the Human hERG Channel Activity (AID 588834); conditions: U2OS BacMam hERG, FluxOR thallium flux fluorescence; series mostly up to 92.2 µM;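 note: top concentration of the series differs between compounds; % is set by controls: 0 for no effect and ±100 for the full control effect; lower thallium flux fluorescence means stronger hERG block; nearly all actives have a fitted effect of over 50% in size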
Procedure, shortened: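 Thallium-flux (FluxOR) read-out on FDSS: fluorescence read 10 s before and 2 min after stimulation buffer. hERG-BacMam-transduced U2OS cells, compound exposure about 10 min. AC50 by standard Hill equation.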

[16] = qHTS assay for small molecule activators of the p53 signaling pathway (AID 651743; active = well fitted activation curve with a large enough effect in the signal ratio, not every such curve was filed as active; the % refers to the signal ratio; note: % of control where 0% means no effect); conditions: HCT-116 p53RE-bla, beta-lactamase FRET ratio, 16 h; activation: hits give high values
Procedure, shortened: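 Following 16 hours of compound exposure at 37 C, HCT-116 cells bearing the p53RE-bla reporter were loaded with LiveBLAzer B/G FRET substrate for 2 hours at room temperature and fluorescence intensity was recorded.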

[17] = qHTS assay for cell viability of HEK293 cells (AID 743288); conditions: ATP luminescence (CellTiter-Glo), 18 h, hits give low values; note: % is set by controls: 0 for no effect and ±100 for the full control effect; nearly all actives have a fitted effect of over 50% in size
Procedure, shortened: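 ATP luminescence (CellTiter-Glo) reports metabolically competent cell number after parental HEK293 cells, 2,000/well, were treated with DMSO-dissolved compounds for 18 h at 37 C; reagent incubation 30 min, room temperature.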

[18] = Cell Viability - LYMP2-011 (AID 969); conditions: LYMP2-011 lymphoblastoid cells viability; series mostly up to 92.2 µM;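 note: 0% = DMSO only and full inhibition = 92 µM tetraoctylammonium bromide; nearly all actives have a fitted effect of over 60% in size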
Procedure, shortened: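 Cytotoxicity qHTS with ATP content as read-out: lymphoblastoid cells (2500/well) exposed to compound for 24 h at 37 C, then luciferase luminescence measured. Concentration-response data fitted with the standard Hill equation to give AC50.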

[19] = Cell Viability - LYMP2-020 (AID 986); conditions: series mostly up to 92.2 µM
Procedure, shortened: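 Cytotoxicity in qHTS format: luminescent ATP readout from CellTiter-Glo after 24 h compound exposure at 37 C in complete medium. LYMP2-020 lymphoblastoid cells were seeded at 2500/well; concentration-response data fitted to the Hill equation for AC50.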

[20] = biological target: Vitamin D3 receptor (Homo sapiens) (UniProt P11473); experiment: qHTS assay for small molecule agonists of vitamin D receptor signaling (AID 588543; calls by dose curve;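 note: 0% = DMSO basal and 100% = reference agonist control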); conditions: HEK293T VDR-UAS-bla, beta-lactamase ratio, 16 h; series mostly up to 76.8 µM
Procedure, shortened: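 β-lactamase reporter, VDR-UAS-bla HEK293T, agonist mode. Cells plated 5 h at 37 °C, compound titration 16 h at 37 °C, CCF4 dye 2 h RT, ratio 460/530 nm. Hill fit → EC50, efficacy vs 50 nM 1α,25-(OH)2D3.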

Sequence of Retinoic acid receptor RXR-alpha (Homo sapiens) (P19793 whole entry, looked up): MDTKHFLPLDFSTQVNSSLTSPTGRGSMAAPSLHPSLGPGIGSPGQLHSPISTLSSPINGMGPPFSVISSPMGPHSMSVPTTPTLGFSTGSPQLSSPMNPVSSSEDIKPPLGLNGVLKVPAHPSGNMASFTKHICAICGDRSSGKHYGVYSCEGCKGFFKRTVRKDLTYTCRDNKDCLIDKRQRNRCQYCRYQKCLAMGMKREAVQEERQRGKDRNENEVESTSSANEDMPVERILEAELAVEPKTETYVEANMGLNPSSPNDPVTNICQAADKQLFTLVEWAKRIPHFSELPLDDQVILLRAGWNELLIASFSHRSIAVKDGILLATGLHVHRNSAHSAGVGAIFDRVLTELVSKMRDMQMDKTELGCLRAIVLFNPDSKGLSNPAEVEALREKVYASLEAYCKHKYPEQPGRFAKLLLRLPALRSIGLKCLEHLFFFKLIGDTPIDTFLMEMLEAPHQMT
Sequence of Voltage-gated inwardly rectifying potassium channel KCNH2 (Homo sapiens) (Q12809 whole entry, looked up): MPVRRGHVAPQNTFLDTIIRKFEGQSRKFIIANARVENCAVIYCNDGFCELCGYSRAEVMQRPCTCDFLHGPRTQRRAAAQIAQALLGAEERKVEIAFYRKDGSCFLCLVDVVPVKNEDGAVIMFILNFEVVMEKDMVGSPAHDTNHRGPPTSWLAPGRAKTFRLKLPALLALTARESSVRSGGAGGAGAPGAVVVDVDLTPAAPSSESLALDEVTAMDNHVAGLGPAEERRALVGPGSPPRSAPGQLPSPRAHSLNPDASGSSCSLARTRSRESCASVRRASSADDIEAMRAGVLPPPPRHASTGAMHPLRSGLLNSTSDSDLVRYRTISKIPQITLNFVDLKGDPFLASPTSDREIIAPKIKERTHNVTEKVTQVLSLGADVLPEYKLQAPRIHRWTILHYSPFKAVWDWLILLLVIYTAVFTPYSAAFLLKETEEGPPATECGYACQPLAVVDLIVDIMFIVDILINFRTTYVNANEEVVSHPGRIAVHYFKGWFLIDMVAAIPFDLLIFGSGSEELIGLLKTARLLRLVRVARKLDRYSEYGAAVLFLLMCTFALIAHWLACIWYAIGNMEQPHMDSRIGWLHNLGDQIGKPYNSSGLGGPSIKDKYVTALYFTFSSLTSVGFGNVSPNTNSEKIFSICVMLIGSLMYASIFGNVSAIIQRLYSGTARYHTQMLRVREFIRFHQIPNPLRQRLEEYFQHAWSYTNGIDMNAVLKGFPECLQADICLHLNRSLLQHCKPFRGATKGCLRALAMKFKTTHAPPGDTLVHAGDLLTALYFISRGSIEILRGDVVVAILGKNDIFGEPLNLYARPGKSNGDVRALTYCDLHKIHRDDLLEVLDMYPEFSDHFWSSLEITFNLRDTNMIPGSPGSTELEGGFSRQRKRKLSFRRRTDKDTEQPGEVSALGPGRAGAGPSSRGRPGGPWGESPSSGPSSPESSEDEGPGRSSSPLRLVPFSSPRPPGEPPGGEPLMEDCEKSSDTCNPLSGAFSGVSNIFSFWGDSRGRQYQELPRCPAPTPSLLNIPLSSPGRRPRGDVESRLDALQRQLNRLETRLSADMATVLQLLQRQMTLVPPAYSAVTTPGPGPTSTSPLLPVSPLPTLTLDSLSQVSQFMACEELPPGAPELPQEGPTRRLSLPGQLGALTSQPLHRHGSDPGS
Sequence of Vitamin D3 receptor (Homo sapiens) (P11473 whole entry, looked up): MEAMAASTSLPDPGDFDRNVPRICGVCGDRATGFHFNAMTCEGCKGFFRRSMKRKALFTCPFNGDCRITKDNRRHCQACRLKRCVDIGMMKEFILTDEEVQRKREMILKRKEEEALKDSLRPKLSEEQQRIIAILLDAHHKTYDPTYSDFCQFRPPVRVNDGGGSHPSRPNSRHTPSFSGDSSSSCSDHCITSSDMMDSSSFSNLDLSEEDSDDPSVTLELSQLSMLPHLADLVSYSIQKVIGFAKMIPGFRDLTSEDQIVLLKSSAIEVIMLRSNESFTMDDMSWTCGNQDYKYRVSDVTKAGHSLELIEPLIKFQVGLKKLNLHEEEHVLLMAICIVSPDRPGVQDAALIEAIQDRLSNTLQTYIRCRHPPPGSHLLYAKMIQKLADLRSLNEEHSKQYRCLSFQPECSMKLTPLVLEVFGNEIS

S=c1[nH]c2ccccc2[nH]1
inactive: Potency [1] > 92 µM | Potency [2] | caspase-3 activation [3] -0.402% | outcome [4] | outcome [5] | Potency [6] | Potency [7] | Potency [8] | Potency [9] | Potency [10] | Potency [11] | Potency [12] | Potency [13] | max response [14] 5.37% | Potency [15] | activation [16] -4.45% | max response [17] 7.64%

Clc1cccc2ccccc12
inactive: Potency [1] > 92 µM | Potency [2] | caspase-3 activation [3] 0.494% | outcome [4] | outcome [5] | Potency [6] | Potency [18] | Potency [7] | Potency [8] | Potency [9] | Potency [10] | Potency [11] | Potency [12] | Potency [19] | Potency [13] | outcome [20] | max response [14] -3.67% | Potency [15] | max response [17] -4.26%

Nc1cc(Cl)cc(C(=O)O)c1Cl
inactive: Potency [1] > 92 µM | Potency [2] | caspase-3 activation [3] -0.545% | outcome [4] | Potency [18] | Potency [7] | Potency [8] | Potency [10] | Potency [11] | Potency [12] | Potency [19] | Potency [13] | outcome [20] | max response [14] 5.23% and 3.9% | Potency [15] | activation [16] -3.99% and 3.61% | max response [17] 10.5% and -2.29%

Cc1ccc(N=C=O)cc1N=C=O
inactive: Potency [1] > 92 µM | Potency [2] | caspase-3 activation [3] 0.0584% | outcome [4] | outcome [5] | Potency [6] | Potency [18] | Potency [7] | Potency [8] | Potency [9] | Potency [10] | Potency [11] | Potency [12] | Potency [19] | Potency [13] | outcome [20] | max response [14] 6.03% and 0.743% | Potency [15] | activation [16] -2.11% and -1.5% | max response [17] -9.26% and -8.71%

CN(C)c1ccccc1
inactive: Potency [1] > 92 µM | Potency [2] | outcome [4] | outcome [5] | Potency [6] | Potency [18] | Potency [7] | Potency [8] | Potency [10] | Potency [11] | Potency [12] | Potency [19] | outcome [20] | max response [14] 5.23% | Potency [15] | activation [16] -3.2% | max response [17] 0.461%

CCC[N+](=O)[O-]
inactive: Potency [1] > 92 µM | Potency [2] | caspase-3 activation [3] -1.47% | outcome [4] | Potency [18] | Potency [9] | Potency [10] | Potency [11] | Potency [12] | Potency [19] | Potency [13] | outcome [20] | Potency [15] | activation [16] -0.809% | max response [17] 2.89%

CCOP(=S)(OCC)SCCSCC
inactive: Potency [1] > 92 µM | Potency [2] | caspase-3 activation [3] -2.31% | Potency [6] | Potency [18] | Potency [7] | Potency [8] | Potency [9] | Potency [11] | Potency [12] | Potency [19] | Potency [13] | max response [14] -3% and -2.15% | activation [16] -1.38% and -6.24% | max response [17] -9.57% and -7.92%

O=[N+]([O-])CCO
inactive: Potency [1] > 92 µM | Potency [2] | caspase-3 activation [3] -0.445% | outcome [4] | outcome [5] | Potency [6] | Potency [7] | Potency [8] | Potency [9] | Potency [11] | Potency [12] | Potency [19] | max response [14] -8.95% | Potency [15] | max response [17] -4.92%

Nc1ccc2ccccc2c1
inactive: Potency [2] | caspase-3 activation [3] 1.77% | outcome [5] | Potency [6] | Potency [18] | Potency [8] | Potency [9] | Potency [10] | Potency [11] | Potency [12] | Potency [19] | Potency [13] | outcome [20] | max response [14] -0.227% | Potency [15] | activation [16] 0.265% | max response [17] 3.26%

CC(C)(C)c1ccccc1O
inactive: Potency [1] > 92 µM | Potency [2] | caspase-3 activation [3] -1.03% | outcome [4] | Potency [6] | Potency [18] | Potency [9] | Potency [11] | Potency [12] | Potency [19] | outcome [20] | max response [14] 2.54% and -7.07% | Potency [15] | max response [17] -7.55% and -11.9%

O=[N+]([O-])c1ccc2c3c(cccc13)CC2
inactive: Potency [1] > 92 µM | Potency [2] | outcome [4] | outcome [5] | Potency [6] | Potency [18] | Potency [7] | Potency [8] | Potency [9] | Potency [10] | Potency [11] | Potency [12] | Potency [19] | Potency [13] | outcome [20] | max response [14] 28.1% and 10.3% | Potency [15] | activation [16] -4.24% and -1.29% | max response [17] -14% and -2.65%

CCSC(=O)N1CCCCCC1
inactive: Potency [1] > 92 µM | caspase-3 activation [3] 0.302% | outcome [4] | outcome [5] | Potency [6] | Potency [7] | Potency [8] | Potency [9] | Potency [10] | Potency [11] | Potency [12] | Potency [19] | Potency [13] | outcome [20] | max response [14] -8.27% and -1.48% | activation [16] -3.15% and 2.49% | max response [17] 2.92% and -12.6%

C=CCCC#N
inactive: Potency [1] > 92 µM | Potency [2] | outcome [4] | outcome [5] | Potency [6] | Potency [18] | Potency [7] | Potency [9] | Potency [10] | Potency [11] | Potency [12] | Potency [19] | Potency [13] | outcome [20] | max response [14] 17.4% | Potency [15] | activation [16] -2.14% | max response [17] -20.1%
